Measurements published in PubChem BioAssay (Tox21).
Inconclusive results are not listed. Active and inactive are the calls of the source. Calls come from the whole dose curve; as a rule, active = well fitted curve in the direction sought with a large enough effect in the repeat runs; inconclusive = weak or mixed curves; inactive = no such curve, though single readings can be large; an effect the other way counts as inactive or inconclusive.

Tests used:
[1] = Caspase-3/7 induction in CHO-K1 cells by small molecules, qHTS cell viability counter screen (AID 1346979); note: nearly all actives have a fitted effect of over 35% in size; note: potency is the fitted concentration of half-maximal effect
Procedure, shortened: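 Cells (CHO-K1, wild type) are plated at 1,500 per well and incubated 5hr. Test compounds in DMSO are then pinned in, followed by 16hr at 37C and 5% CO2. Viability is read by CellTiter-Fluor fluorescence after 1hr.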

[2] = Caspase-3/7 induction in CHO-K1 cells by small molecules, qHTS assay (AID 1346980); note: nearly all actives have a fitted effect of over 15% in size
Procedure, shortened: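 Wild-type CHO-K1 cells exposed to compounds for 17hr at 37 C, 5% CO2. Caspase-3/7 activity then measured by Caspase-Glo 3/7 luminescence after 30min at room temperature.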

[3] = Caspase-3/7 induction in HepG2 cells by small molecules, qHTS cell viability counter screen (AID 1346981); note: series mostly up to about 92 µM; nearly all actives have a fitted effect of over 30% in size
Procedure, shortened: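 Counter screen for cytotoxicity: HepG2 exposed 16 hr to compounds, then CellTiter-Fluor viability signal (fluorescence, 1 hr reagent incubation).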

[4] = molecular target: Nuclear receptor subfamily 1 group I member 2 (Homo sapiens) (UniProt O75469); assay: Human pregnane X receptor (PXR) small molecule agonists, qHTS assay (AID 1346982); note: nearly all actives have a fitted effect of over 35% in size; note: potency is the fitted concentration of half-maximal effect
Nuclear receptor subfamily 1 group I member 2 (Homo sapiens), sequence (O75469 whole entry, looked up): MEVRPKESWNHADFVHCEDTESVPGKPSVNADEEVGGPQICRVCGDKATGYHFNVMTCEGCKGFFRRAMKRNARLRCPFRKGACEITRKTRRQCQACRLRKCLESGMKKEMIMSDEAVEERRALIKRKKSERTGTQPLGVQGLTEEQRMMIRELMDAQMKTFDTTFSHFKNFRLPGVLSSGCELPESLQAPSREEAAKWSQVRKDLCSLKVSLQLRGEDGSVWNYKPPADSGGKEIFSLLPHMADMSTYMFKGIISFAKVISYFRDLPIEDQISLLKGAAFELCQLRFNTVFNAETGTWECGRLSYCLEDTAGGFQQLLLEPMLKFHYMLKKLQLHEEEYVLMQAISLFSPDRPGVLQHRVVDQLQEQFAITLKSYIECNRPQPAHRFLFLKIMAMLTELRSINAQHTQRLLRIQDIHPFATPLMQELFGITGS
Procedure, shortened: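 Luminescence (ONE-Glo, 30 min RT) after 24 hr compound exposure of PXR-Luc HepG2 cells; cells rested 5 hr post-plating in 5% charcoal-stripped FBS medium.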

[5] = molecular target: Nuclear receptor subfamily 1 group I member 2 (Rattus norvegicus) (UniProt Q9R1A7); assay: Rat pregnane X receptor (rPXR) activation by small molecules, qHTS assay (AID 1346983); conditions: rPXR luciferase reporter cells, One-Glo luminescence, 24 h; max activation: hits give high values; note: nearly all actives have a fitted effect of over 20% in size; note: potency is the fitted concentration of half-maximal effect
Nuclear receptor subfamily 1 group I member 2 (Rattus norvegicus), sequence (Q9R1A7 whole entry, looked up): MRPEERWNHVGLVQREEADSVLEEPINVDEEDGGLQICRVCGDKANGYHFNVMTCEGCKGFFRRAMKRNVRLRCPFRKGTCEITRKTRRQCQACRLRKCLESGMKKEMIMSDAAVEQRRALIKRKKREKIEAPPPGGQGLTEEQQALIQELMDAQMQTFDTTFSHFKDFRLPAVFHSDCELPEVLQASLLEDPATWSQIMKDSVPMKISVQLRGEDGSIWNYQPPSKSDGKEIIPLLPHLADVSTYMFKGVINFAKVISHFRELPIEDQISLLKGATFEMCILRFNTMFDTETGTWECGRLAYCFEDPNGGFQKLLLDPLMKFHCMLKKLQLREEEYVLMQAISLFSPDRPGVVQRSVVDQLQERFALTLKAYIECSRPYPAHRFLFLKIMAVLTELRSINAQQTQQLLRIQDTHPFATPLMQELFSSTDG
Procedure, shortened: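 Cell-based rPXR activation assay: rPXR cells, 2,000 per well, rested 5hr at 37 C, then exposed to compounds in DMSO for 24 hr at 37 C. Luciferase activity read by One-Glo luminescence after 30 min at room temperature.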

[6] = molecular target: Nuclear receptor subfamily 1 group I member 2 (Homo sapiens) (UniProt O75469); assay: CYP3A4 induction through human pregnane X receptor (PXR) by small molecules, qHTS assay (AID 1346984); note: nearly all actives have a fitted effect of over 40% in size
Procedure, shortened: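 DPX-2 reporter cells; 24h cpd, 37C; Luciferin-IPA 3uM final x3h; One-Glo 30 min RT; lumi read.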

[7] = molecular target: Nuclear receptor subfamily 1 group I member 2 (Homo sapiens) (UniProt O75469); assay: Human pregnane X receptor (PXR) activation by small molecules, qHTS assay (AID 1346985); note: nearly all actives have a fitted effect of over 40% in size; note: potency is the fitted concentration of half-maximal effect
Procedure, shortened: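 DPX-2 cells (HepG2 co-transfected with a PXR response element and a CYP3A4-promoter luciferase construct) were seeded at 2,000 per well, rested 5 hr at 37C, then exposed to DMSO-dissolved compounds for 24 hr. Activation was read as luciferase luminescence.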

[8] = molecular target: Cytochrome P450 2D6 (Homo sapiens) (UniProt P10635); assay: Cytochrome P450 Family 2 Subfamily D Member 6 (CYP2D6) small molecule antagonists: luciferase reporter qHTS assay (AID 1671196); note: nearly all actives have a fitted effect of over 50% in size; note: potency is the fitted concentration of half-maximal effect; for activity change, negative = inhibition: series mostly up to about 120 µM
Cytochrome P450 2D6 (Homo sapiens), sequence (P10635 whole entry, looked up): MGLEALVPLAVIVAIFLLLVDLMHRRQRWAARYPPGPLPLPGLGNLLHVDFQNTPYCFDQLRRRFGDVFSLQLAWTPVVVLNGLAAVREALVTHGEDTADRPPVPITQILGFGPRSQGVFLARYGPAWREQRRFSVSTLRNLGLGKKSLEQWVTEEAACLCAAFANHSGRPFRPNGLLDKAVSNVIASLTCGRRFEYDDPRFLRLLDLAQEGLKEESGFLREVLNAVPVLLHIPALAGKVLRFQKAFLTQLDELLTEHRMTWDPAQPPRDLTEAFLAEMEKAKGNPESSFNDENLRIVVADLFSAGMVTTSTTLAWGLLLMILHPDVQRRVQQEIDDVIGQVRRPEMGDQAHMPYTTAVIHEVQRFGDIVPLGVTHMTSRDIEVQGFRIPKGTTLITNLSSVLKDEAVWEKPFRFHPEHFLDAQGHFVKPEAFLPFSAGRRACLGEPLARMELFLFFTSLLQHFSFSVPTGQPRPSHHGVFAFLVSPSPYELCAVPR
Procedure, shortened: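 Inhibition of CYP2D6 was gauged by loss of luminescence, since light produced tracks the luciferin generated from a proluciferin substrate. A 10 min room-temperature preincubation preceded 1 h NADPH-supported turnover.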

[9] = molecular target: Cytochrome P450 2C19 (Homo sapiens) (UniProt P33261); assay: Cytochrome P450 Family 2 Subfamily C Member 19 (CYP2C19) small molecule antagonists: luciferase reporter qHTS assay (AID 1671197); note: nearly all actives have a fitted effect of over 65% in size; note: potency is the fitted concentration of half-maximal effect; for activity change, negative = inhibition: series mostly up to about 120 µM
Cytochrome P450 2C19 (Homo sapiens), sequence (P33261 whole entry, looked up): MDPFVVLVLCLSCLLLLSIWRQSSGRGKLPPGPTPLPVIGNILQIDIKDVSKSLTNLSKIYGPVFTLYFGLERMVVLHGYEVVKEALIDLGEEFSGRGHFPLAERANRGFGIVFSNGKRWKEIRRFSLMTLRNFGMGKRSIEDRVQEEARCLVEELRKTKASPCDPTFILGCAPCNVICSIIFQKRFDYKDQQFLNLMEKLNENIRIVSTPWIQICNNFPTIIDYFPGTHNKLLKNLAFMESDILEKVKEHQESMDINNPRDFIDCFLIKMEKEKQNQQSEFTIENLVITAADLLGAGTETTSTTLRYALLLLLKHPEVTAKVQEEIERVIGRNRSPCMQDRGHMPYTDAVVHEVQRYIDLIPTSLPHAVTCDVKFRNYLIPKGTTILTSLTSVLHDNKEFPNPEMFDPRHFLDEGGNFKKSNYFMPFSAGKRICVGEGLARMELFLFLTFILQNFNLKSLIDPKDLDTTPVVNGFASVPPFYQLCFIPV
Procedure, shortened: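 First, compounds are pinned into enzyme-substrate mix and held 10 min at room temperature. Second, NADPH regeneration solution is added and plates incubate 1 h at 37C. Third, detection reagent is added and luminescence read after 20 min.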

[10] = molecular target: Cytochrome P450 2C9 (Homo sapiens) (UniProt P11712); assay: Cytochrome P450 Family 2 Subfamily C Member 9 (CYP2C9) small molecule antagonists: luciferase reporter qHTS assay (AID 1671198); note: nearly all actives have a fitted effect of over 50% in size; note: potency is the fitted concentration of half-maximal effect; for activity change, negative = inhibition: series mostly up to about 120 µM
Cytochrome P450 2C9 (Homo sapiens), sequence (P11712 whole entry, looked up): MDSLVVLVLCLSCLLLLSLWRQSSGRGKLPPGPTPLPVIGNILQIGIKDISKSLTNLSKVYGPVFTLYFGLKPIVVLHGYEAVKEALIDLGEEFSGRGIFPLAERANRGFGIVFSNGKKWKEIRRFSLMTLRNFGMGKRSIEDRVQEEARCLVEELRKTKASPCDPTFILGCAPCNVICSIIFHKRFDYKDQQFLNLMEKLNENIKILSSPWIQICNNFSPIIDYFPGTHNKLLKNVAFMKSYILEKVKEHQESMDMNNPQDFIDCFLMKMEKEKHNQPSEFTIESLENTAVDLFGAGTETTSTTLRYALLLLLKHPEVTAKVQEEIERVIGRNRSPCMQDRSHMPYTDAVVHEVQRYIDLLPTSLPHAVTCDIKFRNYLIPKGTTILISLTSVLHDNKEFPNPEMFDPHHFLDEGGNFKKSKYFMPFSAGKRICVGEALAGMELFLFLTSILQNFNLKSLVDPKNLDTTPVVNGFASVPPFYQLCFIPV
Procedure, shortened: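 P450-Glo proluciferin substrate with CYP2C9 enzyme; 10 min RT preincubation, then NADPH regeneration 1 h at 37C; luciferin detection reagent 20 min RT, luminescence in relative luminescence units.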
% is set by controls: 0 for no effect and ±100 for the full control effect.

COC(=O)C1=C(C)NC(C)=C(C(=O)OC(C)C)C1c1cccc2nonc12 (centres undefined)
active: Potency [1] 26.6 µM | Potency [4] 1.33 µM | Potency [5] 10 µM | Potency [7] 0.891 µM
inactive: outcome [2] | Potency [3] | Potency [6]

C[N+]1(C)[C@@H]2CC(OC(=O)[C@H](CO)c3ccccc3)C[C@H]1[C@@H]1O[C@@H]12 (some centres undefined)
inactive: Potency [1] | outcome [2] | Potency [3] | Potency [4] | max activation [5] -0.815% | Potency [6] | Potency [7] | Potency [8] | Potency [9]

C[N+](C)(C)CCCCCCCCCC[N+](C)(C)C
inactive: Potency [1] | outcome [2] | Potency [3] | Potency [4] | max activation [5] -3.83% | Potency [6] | Potency [7] | Potency [8] | Potency [9]

Nc1ccccn1
inactive: Potency [1] | outcome [2] | Potency [3]

CN(C)CCCCCCN(C)C
inactive: Potency [1] | outcome [2] | Potency [3]

C[C@@H]1CCC[C@H](C)N1
inactive: Potency [1] | outcome [2] | Potency [3] | Potency [4] | max activation [5] -0.283% | Potency [6] | Potency [7] | Potency [8] | Potency [9] | Potency [10]

NO
inactive: Potency [1] | outcome [2] | Potency [3]

c1coc(CNc2ncnc3nc[nH]c23)c1
inactive: Potency [1] | outcome [2] | Potency [3]

CC[N+](CC)(CC)CCOc1cccc(OCC[N+](CC)(CC)CC)c1OCC[N+](CC)(CC)CC
inactive: Potency [1] | outcome [2] | Potency [3] | Potency [4] | max activation [5] -1.52% | Potency [6] | Potency [7] | Potency [8] | Potency [9] | Potency [10]

NCCCC(N)(C(=O)O)C(F)F (centres undefined)
inactive: Potency [1] | outcome [2]

CC(C)COC(=O)c1ccc(N)cc1
active: Potency [4] 21.1 µM | Potency [9] 21.9 µM | Potency [10] 13.8 µM
inactive: Potency [1] | outcome [2] | Potency [3] | max activation [5] 0.562% | Potency [6] | Potency [7] | Potency [8]

CN(C)C(=O)Oc1ccc[n+](C)c1
inactive: Potency [1] | outcome [2] | Potency [3] | Potency [4] | max activation [5] -1.23% | Potency [6] | Potency [7] | Potency [8] | Potency [9]

N[C@H](C(=O)O)[C@@H](O)c1ccc(O)c(O)c1
inactive: Potency [1] | outcome [2] | Potency [3] | Potency [4] | max activation [5] -4.66% | Potency [6] | Potency [7] | Potency [8] | Potency [9] | Potency [10]

NC(=O)N[C@@H](CCC(=O)O)C(=O)O
inactive: Potency [1] | outcome [2] | Potency [3] | Potency [4] | max activation [5] -3.04% | Potency [6] | Potency [7] | Potency [8] | Potency [9] | Potency [10]

CCCCN1C=CN(C)C1
inactive: activity change, negative = cytotoxicity [1] 5.38% [at 19 µM] | caspase-3/7 activation [2] 0.127% [at 19 µM] | activity change, negative = cytotoxicity [3] -0.522% [at 19 µM] | activation [4] 3.9% [at 19 µM] | activity change, negative = inhibition [8] -17.2% [at 23.6 µM]

CC(=O)N[C@H]1[C@H]([C@H](O)[C@H](O)CO)OC(C(=O)O)=C[C@@H]1N=C(N)N
inactive: Potency [1] | outcome [2] | Potency [3] | Potency [4] | max activation [5] -1.75% | Potency [7] | Potency [8] | Potency [9] | Potency [10]

CC(N)C12CC3CC(CC(C3)C1)C2 (centres undefined)
inactive: Potency [1] | outcome [2] | Potency [3] | Potency [4] | max activation [5] 8.41% | Potency [6] | Potency [7] | Potency [10]

CCN1CCOCC1
inactive: Potency [1] | outcome [2] | Potency [3] | Potency [4]
active: Potency [8] 6.21 µM

CC(C)=CCC/C(C)=C/C#N
inactive: Potency [1] | outcome [2] | Potency [3] | Potency [4] | Potency [8]

C=COCC1CCC(COC=C)CC1 (centres undefined)
inactive: Potency [1] | outcome [2] | Potency [3] | Potency [4] | Potency [8]

CCCCc1nc(Cl)c(CO)n1Cc1ccc(-c2ccccc2-c2nn[nH]n2)cc1
inactive: Potency [1] | outcome [2] | Potency [3] | Potency [4] | max activation [5] -3.95% | Potency [6] | Potency [7] | Potency [9]

O=C(O)CCSCCC(=O)O
inactive: Potency [1] | outcome [2] | Potency [3] | Potency [4] | Potency [8] | Potency [9]

COc1cc(C(=O)NCc2ccc(OCCN(C)C)cc2)cc(OC)c1OC
inactive: Potency [1] | outcome [2] | Potency [3] | Potency [4] | max activation [5] 4.67% | Potency [7] | Potency [9]

COc1ccc2cc1Oc1cc3c(cc1OC)CC[N+](C)(C)[C@H]3Cc1ccc(cc1)Oc1c(OC)c(OC)cc3c1[C@@H](C2)[N+](C)(C)CC3
inactive: Potency [1] | outcome [2] | Potency [3] | Potency [4] | max activation [5] 0.186% | Potency [6] | Potency [7] | Potency [8] | Potency [10]

Cc1nc2ccc(CN(C)c3ccc(C(=O)N[C@@H](CCC(=O)O)C(=O)O)s3)cc2c(=O)[nH]1
inactive: Potency [1] | outcome [2] | Potency [3] | Potency [4] | max activation [5] -1.92% | Potency [6] | Potency [7] | Potency [8] | Potency [9] | Potency [10]

Cc1cccc(C)c1NC(=O)CC12CCCN1CCC2
inactive: Potency [1] | outcome [2] | Potency [3] | Potency [4] | max activation [5] 6.3% | Potency [6] | Potency [7] | Potency [9] | Potency [10]
